In PubChem BioAssay (EPA / NIEHS):
Active and inactive are the calls of the source. Rule for the calls: active = hit-call score of the fitted dose curve at least 0.9, where 1 is the maximum; inactive = score below 0.9.

Assays:
[1] = APR_HepG2_CellCycleArrest_24hr: Apredica 24-hour HepG2 Assay for Cell Cycle Arrest (AID 2282905); settings: imaging, actives raise or lower the signal;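 note: cell cycle arrest scored as ratio of 2N to 4N nuclear DNA content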
Procedure, shortened: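 Readout: Hoechst 33342 nuclear DNA content by high-content fluorescent imaging, six images/well, 20x. Human HepG2 liver cells, 24 hr compound exposure, 0.39–200 uM, final DMSO 0.5% v/v. Gain or loss fitted relative to DMSO baseline.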

[2] = APR_HepG2_NuclearSize_24hr: Apredica 24-hour HepG2 Assay for Nuclear Size (AID 2282907); settings: high-content imaging, actives raise or lower the signal
Procedure, shortened: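 Read-out: nuclear diameter from Hoechst 33342 (2 ug/mL) imaging of fixed HepG2 cells, 20x, six fields/well. Compounds ran at 0.39–200 uM for 24 hr, 0.5% DMSO final. Gain or loss was fitted bidirectionally relative to the DMSO baseline.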

[3] = APR_HepG2_CellLoss_24hr: Apredica 24-hour HepG2 Assay for Cell Loss (AID 2282908); settings: high-content imaging;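 for AC50: fit in both directions so a hit may be cell loss or gain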
Procedure, shortened: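 Read-out: Hoechst 33342-stained nuclei counted by automated fluorescence imaging after formaldehyde fixation and Triton permeabilization. Ten concentrations, 0.39 to 200 uM, duplicate wells, 0.5% DMSO final. Gain or loss of signal fitted relative to DMSO baseline.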

[4] = APR_HepG2_MicrotubuleCSK_24hr: Apredica 24-hour HepG2 Assay for Microtubule CSK Stabilty (AID 2282909); settings: HepG2 microtubule cytoskeleton imaging, actives raise or lower the signal
Procedure, shortened: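 Read-out: alpha-tubulin immunofluorescence intensity by automated high-content imaging of fixed HepG2 cells after 24 h compound treatment. Ten concentrations, 0.39 to 200 uM, in duplicate; DMSO 0.5% v/v. Taxol positive control; DMSO-normalized bidirectional curve fitting.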

[5] = APR_HepG2_MitoticArrest_24hr: Apredica 24-hour HepG2 Assay for Mitotic Arrest (AID 2282910); settings: high-content imaging, actives raise or lower the signal
Procedure, shortened: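 HepG2, 24 hr dosing, 0.39–200 uM, 0.5% DMSO final. Formaldehyde-fixed, Triton-permeabilised, anti-phospho-histone H3 plus Hoechst. ArrayScan imaging at 20x; bidirectional fit vs DMSO baseline.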

[6] = APR_HepG2_MitoMembPot_24hr: Apredica 24-hour HepG2 Assay for Mitochondrial Membrane Potential (AID 2282911); settings: imaging, actives raise or lower the signal
Procedure, shortened: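 HepG2 cells exposed 24 h to 0.39–200 uM compounds in duplicate, 0.5% v/v DMSO final. MitoTracker Red CMXRos 250 nM loaded 30 min before formaldehyde fixation; high-content imaging at 20x, bidirectional fit versus DMSO.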

[7] = APR_HepG2_MitoMass_24hr: Apredica 24-hour HepG2 Assay for Mitochondrial Mass (AID 2282912); settings: high-content imaging, actives raise or lower the signal
Procedure, shortened: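 HepG2, 24 hr dosing, 10 concentrations 0.39–200 uM in duplicate, DMSO 0.5% final. MitoTracker Red CMXRos 250 nM, 30 min pre-fix; 3.7% formaldehyde fix. Imaging-based fluorescence intensity; gain/loss fit vs DMSO baseline.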

[8] = APR_HepG2_p53Act_24hr: Apredica 24-hour HepG2 Assay for p53 Activation (AID 2282913); settings: high-content imaging, actives raise or lower the signal;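 note: p53 protein immunofluorescence averaged per cell in HepG2 with Hoechst nuclei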
Procedure, shortened: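 HepG2 cells exposed 24 h to compounds at 0.39–200 uM in duplicate, 0.5% v/v DMSO final; fixed, permeabilized, stained with anti-p53 antibody and Hoechst 33342; fluorescence imaging; bidirectional curve fit versus DMSO.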

[9] = APR_HepG2_CellCycleArrest_72hr: Apredica 72-hour HepG2 Assay for Cell Cycle Arrest (AID 2282914); settings: high-content imaging, actives raise or lower the signal
Procedure, shortened: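 HepG2 cells exposed 72 h in duplicate to 0.39–200 uM compound, 0.5% DMSO final. Formaldehyde-fixed, Hoechst 33342-stained nuclei imaged at 20x, six fields per well; DNA content per valid cell quantified by cell-cycle image analysis, bidirectional fit versus DMSO.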

[10] = APR_HepG2_CellLoss_72hr: Apredica 72-hour HepG2 Assay for Cell Loss (AID 2282915); settings: high-content imaging
Procedure, shortened: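 HepG2 cells exposed 72 h to compound at 0.39–200 uM (10 concentrations, duplicate) in 0.5% DMSO. Fixed with 3.7% formaldehyde and Hoechst 33342-stained. Imaged at 20x; nuclear count gives cell number, fitted bidirectionally versus DMSO.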

Measured: AC50

COc1ccc2cc(S(=O)(=O)N[C@H](CC(=O)N[C@H](Cc3ccc(CN4[C@H](C)CCC[C@@H]4C)cc3)C(=O)N(C)C(C)C)c3ccc4c(c3)OCO4)ccc2c1
active: [2] 28.7 µM | [3] 39.6 µM | [4] 7.6 µM | [5] 16 µM | [7] 12.7 µM | [8] 20.4 µM | [10] 25.3 µM
inactive: [1] | [6] | [9]

O=C(O)c1ccccc1C(=O)OCc1ccccc1
inactive: [1] | [2] | [3] | [4] | [5] | [6] | [7] | [8] | [9] | [10]

CCCC(=O)OCCC(C)C
inactive: [1] | [2] | [3] | [4] | [5] | [6] | [7] | [8] | [9] | [10]

CC(C)(c1cc(Br)c(O)c(Br)c1)c1cc(Br)c(O)c(Br)c1
inactive: [2] | [4] | [7] | [8]
active: [1] 77 µM | [3] 92.1 µM | [5] 96.3 µM | [6] 66.1 µM | [9] 82.9 µM | [10] 56.7 µM

CCCCCCCCCC(=O)O
inactive: [1] | [2] | [3] | [4] | [5] | [6] | [7] | [8] | [9] | [10]

CN(C)c1ccc(C(=C2C=CC(=[N+](C)C)C=C2)c2ccc(N(C)C)cc2)cc1
inactive: [2] | [7]
active: [1] 0.747 µM | [3] 6.05 µM | [4] 22 µM | [5] 4.66 µM | [6] 27.3 µM | [8] 2.93 µM | [9] 0.407 µM | [10] 3.23 µM

NC(=O)c1nc(-c2cccc(-c3cc(F)ccc3OCC(F)(F)C(F)(F)F)c2)n[nH]1
active: [3] 127 µM | [5] 101 µM | [7] 160 µM | [9] 104 µM | [10] 91.9 µM
inactive: [1] | [2] | [4] | [6] | [8]

Clc1ccccc1C(c1ccccc1)(c1ccccc1)n1ccnc1
active: [2] 72.3 µM | [3] 20.3 µM | [4] 30.7 µM | [5] 31.6 µM | [9] 13.8 µM | [10] 18.9 µM
inactive: [1] | [6] | [7] | [8]

CCCCCCCCOc1ccc(C(=O)c2ccccc2)c(O)c1
active: [1] 103 µM | [9] 164 µM | [10] 91.6 µM
inactive: [2] | [3] | [4] | [5] | [6] | [7] | [8]

O=C(O)c1ccccc1-n1cc(C(=O)O)c(=O)c2cc(Nc3c(F)cc(F)cc3Cl)c(Cl)cc21
inactive: [1] | [2] | [3] | [4] | [5] | [6] | [7] | [8] | [9] | [10]

CC1=CC(=O)/C(=C(/C)O)C(=O)O1
inactive: [1] | [2] | [3] | [4] | [5] | [6] | [7] | [8] | [9] | [10]

CO[C@H]1/C=C/O[C@@]2(C)Oc3c(C)c(O)c4c(O)c(c(/C=N/N5CCN(C)CC5)c(O)c4c3C2=O)NC(=O)/C(C)=C\C=C\[C@H](C)[C@H](O)[C@@H](C)[C@@H](O)[C@@H](C)[C@H](OC(C)=O)[C@@H]1C
active: [10] 45.2 µM
inactive: [1] | [2] | [3] | [4] | [5] | [6] | [7] | [8] | [9]

COc1cccc([C@H](O)C2CCN(CCc3ccc(F)cc3)CC2)c1OC
active: [1] 75.2 µM | [10] 105 µM
inactive: [2] | [3] | [4] | [5] | [6] | [7] | [8] | [9]

Cc1ccc2oc(CN(Cc3ccccc3)C(=O)Nc3c(F)cc(F)cc3F)c(-c3ccc(Cl)cc3)c2c1
inactive: [1] | [2] | [3] | [4] | [5] | [6] | [7] | [8] | [9] | [10]

Cc1c2ccccc2c(C)c2c1ccc1ccccc12
active: [1] 44.6 µM | [2] 77.3 µM | [3] 56.1 µM | [4] 74.5 µM | [5] 49.3 µM | [6] 95.7 µM | [8] 0.069 µM | [9] 6.16 µM | [10] 40.3 µM
inactive: [7]

CCN(Cc1cccnc1)C(=O)c1cccc(Cl)c1[C@]1(C)C(=O)N(Cc2ccc(OC)cc2OC)c2ccc(Cl)cc21
inactive: [1] | [2] | [3] | [4] | [5] | [7] | [8] | [9]
active: [6] 50.3 µM | [10] 14.4 µM

CCN(CC)C(=O)c1cc(S(=O)(=O)Cc2ccccc2)c(N2CCC(c3ccccc3)CC2)cc1N(CC)CCN(C)C
active: [1] 75.9 µM | [3] 5.48 µM | [4] 11.1 µM | [5] 1.59 µM | [7] 23.1 µM | [8] 18.6 µM | [9] 3.21 µM | [10] 2.54 µM
inactive: [2] | [6]

Cc1cccc2ccccc12
inactive: [1] | [2] | [3] | [4] | [5] | [6] | [7] | [8] | [9] | [10]

CCCOC(=O)c1cc(O)c(O)c(O)c1
active: [8] 38.1 µM | [9] 46.2 µM | [10] 8.44 µM
inactive: [1] | [2] | [3] | [4] | [5] | [6] | [7]
